High-throughput results as filed in PubChem.
Hits are enriched below; roughly 11% of the tested compounds scored in any of these assays.
IMPase cell inh: membrane-permeable compound that blocks inositol monophosphatase. 120,000 tested, under 10 active. CHO-M1 cells, IP1 accumulation, HTRF TR-FRET ratio. inhibition (IP1 accumulation), % at 46.1 µM; active means well fitted curve in the direction sought with a large enough effect in the signal ratio, not every such curve was filed as active; inconclusive means small, poorly fitted or top-dose-only effect, or a change in a side signal; inactive means no such curve, though single readings can be large or run the other way; the % refers to the signal ratio;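 further: cells stimulated with carbachol in lithium chloride buffer; plate controls were DMSO basal wells for no effect and reference inhibitor wells for full effect; higher means more IMPase inhibition seen as more IP1 and lower FRET ratio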
Target sequence (P97697 whole entry, looked up): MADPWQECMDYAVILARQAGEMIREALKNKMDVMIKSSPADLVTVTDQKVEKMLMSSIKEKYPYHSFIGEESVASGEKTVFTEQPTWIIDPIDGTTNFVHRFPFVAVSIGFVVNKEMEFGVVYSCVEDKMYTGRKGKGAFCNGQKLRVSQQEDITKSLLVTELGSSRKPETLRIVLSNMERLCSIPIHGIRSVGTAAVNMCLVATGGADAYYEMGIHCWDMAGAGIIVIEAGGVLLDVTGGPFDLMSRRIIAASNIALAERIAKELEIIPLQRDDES
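Measured: the HTRF emission ratio (665/620 nm) plus the 620 nm donor channel, each fitted to the Hill equation to give AC50. Cells were CHO-M1 given compounds up to 46 uM and a 30 min carbachol stimulation at 37C.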
ALDH1A1 block: inhibitors of human aldehyde dehydrogenase 1A1; Potency, µM (doses to about 75.3 µM), for the others: top-dose activity, negative = inhibition, hits mostly inhibitors; 220,000 compounds, 7.3% hits; Purified ALDH1A1, NADH fluorescence, propionaldehyde substrate; active means well fitted inhibition curve with a large enough effect, not every such curve was filed as active; inconclusive means small, poorly fitted or top-dose-only effect, or another doubt; inactive means no such curve, though single readings can be large or run the other way;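 further: potency means the concentration at half of the fitted maximal effect; plate controls were no enzyme wells and a reference inhibitor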
IMPase Li cell: cell-permeable IMPase inhibitors with lithium potentiation. Potency, µM (doses to about 59.4 µM), inactives show top-dose activity, negative = IMPase inhibition, hits mostly inhibitors. CHO-M1 cells, IP1 TR-FRET (IP-One), carbachol + lithium. 210,000 compounds, 0.35% hits;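 further: IP1 builds up when IMPase is blocked and the TR-FRET signal falls; potency means the concentration at half of the fitted maximal effect; plate controls were basal vehicle for no effect and high inhibitor control for full effect; nearly all actives have a fitted effect of over 50% in size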
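Test compounds were applied to CHO-M1 cells previously cultured for 16–30 h at 2000 per well. A small lithium amount accompanied them; after 30 min at 37C, IP1 was quantified by TR-FRET.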
HPGD block: blocks human HPGD enzyme activity; P15428; purified HPGD, NADH fluorescence kinetic, PGE2 substrate; Potency, µM, inactives show at the highest dose activity change, negative = inhibition, actives largely listed as inhibitors; 150,000 compounds, 4.3% hits; AID 894; active means well fitted inhibition curve with a large enough effect, not every such curve was filed as active; inconclusive means small, poorly fitted or top-dose-only effect, or another doubt; inactive means no such curve, though single readings can be large or run the other way; further: potency means the concentration at half of the fitted maximal effect
Target sequence (P15428 whole entry, looked up): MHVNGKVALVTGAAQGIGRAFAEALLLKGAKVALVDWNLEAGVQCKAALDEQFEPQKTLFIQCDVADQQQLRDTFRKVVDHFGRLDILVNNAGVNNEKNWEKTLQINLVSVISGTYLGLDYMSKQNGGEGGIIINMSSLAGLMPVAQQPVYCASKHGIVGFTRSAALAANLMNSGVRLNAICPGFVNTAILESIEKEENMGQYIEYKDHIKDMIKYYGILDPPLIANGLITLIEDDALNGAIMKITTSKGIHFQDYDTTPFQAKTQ
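20 nM HPGD preincubated 15 min at room temperature with compound in 50 mM Tris-HCl pH 8, 0.01% Tween 20. Started with 1 mM NAD+ and 30 uM prostaglandin E2; NADH fluorescence (360/450 nm) read 5 times over 30-s intervals, last minus first.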
PNC inhibitor: blocks assembly of the perinucleolar compartment. activity change (PNC), negative = inhibition, % at 10 µM. 140,000 compounds, 3.1% hits. PC3M PTB-GFP, PNC prevalence imaging, 16 h; hits give low values;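 active means readout at or below -70, meaning at least 70% loss of cells showing the perinucleolar compartment, a nuclear body marking cancer cells; inconclusive means readout between -30 and a set limit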;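 further: plate controls were DMSO wells for no effect and camptothecin positive control wells for full effect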
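PC3M cells stably expressing PTB-GFP, 750–1000 cells/well, treated 16 h at 37 °C with compound (23 nl of library stock), in duplicate. After paraformaldehyde fixation and Hoechst stain, imaged at 20x; PNC prevalence scored by image analysis.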
NPSR antagonist: neuropeptide S receptor (human) antagonism, cAMP. Q6W5P4. CHO-NPSR cells, cAMP TR-FRET, antagonist mode. Potency, µM (doses to about 38.3 µM), for inactives: at the highest dose activity change, negative = inhibition, actives largely listed as inhibitors. 220,000 compounds, 1% hits; further: potency means the concentration at half of the fitted maximal effect; nearly all actives have a fitted effect of over 50% in size
* marks the source's active call; other numbers are inactive results; ? = inconclusive; nt = no result shown; [ ] = dose if it differs, or a comment. Unless noted, the call rests on the fitted dose curve; in most records, active means well fitted curve in the direction sought with a large enough effect; inconclusive means small, poorly fitted or top-dose-only effect, or another doubt; inactive means no such curve, though single readings can be large; an effect the other way counts as inactive or inconclusive. Unless noted, on the % scale 0 is the no-effect control and ±100 the full control effect.

SMILES	IMPase cell inh	ALDH1A1 block	IMPase Li cell	HPGD block	PNC inhibitor	NPSR antagonist
CCN(CC)S(=O)(=O)c1cc(NS(=O)(=O)c2cccc(Cl)c2Cl)ccc1C	nt	7.9µM*	1%	6%	46	-26%
CCC(=O)NC(=S)Nc1ccc2oc(-c3ccc(OC)cc3)nc2c1	nt	-7%	-20%	nt	nt	-24%
CC(C)(C)c1ccc(NC(=O)N2CCCN(c3ccc([N+](=O)[O-])cn3)CC2)cc1	nt	16µM*	nt	nt	nt	48%
CCCCOc1ccccc1C1C(C(=O)OC)=CN(CC)C=C1C(=O)OC	0	?	-3%[38.3 µM]	?	28	?
O=C(NCC1CCCO1)C(c1ccncc1)N(Cc1cccs1)C(=O)Cn1nnc(-c2ccc(F)cc2)n1 (centres undefined)	nt	7%	11%	nt	nt	-10%
CCOC(=O)C(C)Oc1cccc2c(=O)n(CC(=O)NCc3ccccc3)ccc12 (centres undefined)	nt	nt	nt	nt	nt	11%
Cc1nonc1N1CCN(Cc2cn[nH]c2-c2ccc(F)cc2F)CC1	nt	-3%	2%	nt	nt	0%
COc1ccc(N(CN2C(=O)C3C4C=CC(C4)C3C2=O)C(=O)c2ccco2)cc1 (centres undefined)	-3	18%	0%[38.3 µM]	-9%	-28	-3%[46.1 µM]
CC1CCC2C(=O)N(c3cccc(OS(=O)(=O)c4ccccc4)c3)C(=O)C2C1 (centres undefined)	nt	13µM*	11%	-13%	31	-20%
O=c1/c(=C/c2ccc(O)cc2)sc2nc3cc(Br)cnc3n12	nt	20µM*	-2%	nt	nt	-4%
Cn1c(=NC(=O)c2ccco2)sc2ccccc21	nt	?	-4%	nt	nt	1%
COc1ccccc1NC(=O)c1ccc(NC(=O)COC(=O)C(C)C)cc1	-9	0.89µM*	-3%	-4%	7	0%
CNc1nc(C)nc(N/N=C/c2ccccc2)n1	nt	13µM*	10%	nt	nt	-4%
CCOc1cc(/C=C2/SC(=S)N(CC3CCCO3)C2=O)ccc1O (centres undefined)	nt	0.45µM*	13%	nt	nt	18%
O=C(NCCN1CCN(c2cccc(Cl)c2)CC1)Nc1ccccc1	6	nt	nt	nt	nt	nt
Cc1nn(C)c(C)c1/C=N/NC(=O)c1csc2ccccc12	3	22µM*	-4%	-11%	?	-9%[46.1 µM]
Cc1cc2cc(CN(Cc3nnnn3C3CCCCC3)CC3CCCO3)c(=O)[nH]c2cc1C (centres undefined)	5	?	3%[38.3 µM]	-7%	29	-19%[46.1 µM]
COc1cccc(-n2nnc3c(=O)n(Cc4ccc(F)cc4)cnc32)c1	0	4%	2%[38.3 µM]	28µM*	31	-23%[46.1 µM]
CCCCCCC1CC(CCc2nc(=S)[nH][nH]2)C(=O)O1 (centres undefined)	nt	?	-1%	16µM*	?	-8%
C=CCn1c(C)c(C(C)=O)c(SC)nc1=S	1	-1%	4%[38.3 µM]	-11%	-84*	-2%[46.1 µM]
Cc1c(C(=O)NCCSc2ccc(Cl)cc2)cccc1[N+](=O)[O-]	nt	-12%	18%	-14%	5	5%
O=C(CSc1nc2ccccc2s1)NNC(=S)Nc1ccc(Br)cc1	4	8.9µM*	4%[38.3 µM]	-11%	49	-11%[46.1 µM]
O=C(Oc1ccc2c(=O)c(Oc3ccc4ccccc4c3)coc2c1)c1cccnc1	nt	-11%	-12%	-17%	-21	9%
O=C(CCCCCCN1C(=O)c2ccccc2C1=O)NC1CCCCC1	-3	-3%	8%	4.5µM*	2	-23%[46.1 µM]
CCc1ccc(C2NC(=S)NC3=C2C(=O)CCC3)cc1 (centres undefined)	-2	?	6%	-4%	10	5%
SMILES	IMPase cell inh	ALDH1A1 block	IMPase Li cell	HPGD block	PNC inhibitor	NPSR antagonist
Cc1ccc(NC(=S)NNC(=O)Nc2ccccc2)cc1	nt	2.2µM*	15%	nt	nt	8%
Cc1cnc(C(=O)Nc2cccc(-c3nnc4n3CCCCC4)c2)cn1	5	-1%	-1%[38.3 µM]	13µM*	31	-12%[46.1 µM]
O=C(CCl)NC(Cc1ccccc1)c1ccccc1 (centres undefined)	nt	1.4µM*	-2%	nt	nt	-14%
CCOC(=O)C1CSc2[nH]c(=O)sc2C1c1ccccc1 (centres undefined)	1	28µM*	1%[38.3 µM]	-7%	5	-13%[46.1 µM]
CCCn1cnc2cc(NC(=O)c3cccs3)ccc21	nt	-7%	-17%	nt	nt	0%
CC(=O)C1=C(c2ccccc2)NC(=O)NC1c1ccccc1OCC(=O)NCc1ccccc1 (centres undefined)	-1	1%	30%[38.3 µM]	-1%	3	-9%[46.1 µM]
CCOc1ccc(C(C)(C)C)cc1S(=O)(=O)n1nc(C)cc1C	-9[0.369 µM]	?	6%	-2%	-23	?
O=C(Nc1ccc(N2CCCC2)c(Cl)c1)c1ccc([N+](=O)[O-])o1	nt	3.5µM*	23%	nt	nt	7.9µM*
CCOC(=O)N1CCN(C(=O)c2oc(=O)c3ccccc3c2-c2ccc(C)cc2)CC1	0	0.014µM*	21%[38.3 µM]	-8%	?	-22%[46.1 µM]
CC(C)OC(=O)c1nnn(-c2nonc2N)c1CSc1ccccn1	-4	2.2µM*	?	?	-3	-15%[46.1 µM]
COc1ccc(S(=O)(=O)N(CC(=O)N2CCN(c3ccccc3OC)CC2)c2ccccc2)cc1	-9	7.1µM*	6%[38.3 µM]	-21%	22	?
CC(C)OCCCNc1ncc2c(n1)CC(c1cccs1)CC2=O (centres undefined)	nt	-1%	12%	nt	nt	16%
CCOC(=O)CCNCC1COc2ccccc2O1 (centres undefined)	2[1.84 µM]	7%	9%[38.3 µM]	-4%	-92*	3%[46.1 µM]
O=C(O)c1cn(-c2ccc(N3CCCC3)c(F)c2)c2c(F)c(F)c(F)cc2c1=O	nt	16µM*	-17%	nt	nt	-33%
COc1ccc(N(CC(=O)NCc2ccco2)S(=O)(=O)c2ccc(C)cc2)cc1	nt	?	4%	nt	nt	-7%
O=C(Cn1cc(C(F)(F)F)cc(Cl)c1=O)Nc1cccc(Cl)c1	4	?	10µM*	?	?	7%
O=C(N/N=C/c1ccc([N+](=O)[O-])s1)c1ccccc1	nt	-5%	0%	nt	nt	-18%
COc1ccc(CNC(=S)Nc2ccc(S(N)(=O)=O)cc2)cc1	nt	28µM*	8%	nt	nt	3%
O=C(NCCOC12CC3CC(CC(C3)C1)C2)c1cccc(Br)c1	11	7.1µM*	-14%[38.3 µM]	-9%	-19	-22%[46.1 µM]
COc1ccc(-c2nnc3n(CCc4ccccc4)c(=O)c4ccccc4n23)c(OC)c1	-3	-15%	nt	nt	?	?
O=C(CSc1nnc(-c2cnccn2)n1Cc1ccco1)Nc1ccc(Br)cc1	?	?	2%[38.3 µM]	-10%	22	-27%[46.1 µM]
CCN(CC)C(=S)SCC(=O)Nc1nc(-c2ccccc2)c(-c2ccccc2)o1	nt	13µM*	2%	-10%	34	-32%
COCCNC(=O)CCCCCn1c(=S)[nH]c2ccccc2c1=O	0	3%	-10%[38.3 µM]	13µM*	128	-13%[46.1 µM]
